# Hit rate of the full screen: of about 340,000 compounds, about 1,000 (0.29%) were called active. Rule as the data show it: inconclusive = inhibition above about 27% without an active follow-up result; inactive = below that. The list is a sample of the results. Entries with a potency or affinity are not part of this list.
# Assay: NS1A inhibition, H1N1 influenza, cell based functional assay (AID 504329)
# Conditions: percent inhibition, at 12.5 µM, active compounds read high
row,SMILES,inhibition
1,CCOC(=O)c1c(C)[nH]c(C)c1S(=O)(=O)N(C)CC(=O)Nc1ccccc1F,-8.93% (inactive)
2,COc1ccc(OC2C(=O)N(CCc3ccc(OC)c(OC)c3)C2c2ccc3c(c2)OCO3)cc1 (stereo not drawn),22.8% (inactive)
3,Cc1cc(C)cc(OCC(O)Cn2nc(C)cc2C)c1 (stereo not drawn),-5.82% (inactive)
4,CC(C)Cc1nc(Cl)c(C#N)c2c1CCCC2,0.11% (inactive)
5,COCC1CCN(C(=O)C2CCC(=O)N(C3CCCCCC3)C2)CC1 (stereo not drawn),8.12% (inactive)
6,COC(=O)CN1C(=O)Nc2ccc(Cl)cc2C1c1ccccc1 (stereo not drawn),4.9% (inactive)
7,CC(=O)c1nn(-c2cccc(C)c2)cc1C(=O)c1cccc(Br)c1,2.16% (inactive)
8,O=C(Nc1ccc(F)cc1)c1ccc(CSc2ccc(Cl)cc2)o1,-1.55% (inactive)
9,C=CCn1c(SCC(=O)C(C)(C)C)nnc1-c1ccccn1,-6.69% (inactive)
10,COc1ccccc1N1CCN(S(=O)(=O)c2c(C(=O)N3CCOCC3)c(C)n(C)c2C)CC1,6.32% (inactive)
11,CCCCCOc1ccc(C(O)C(CN2CCOCC2)c2ccccc2)cc1 (stereo not drawn),-5.3% (inactive)
12,C[C@H](CO)N1C[C@H](C)[C@@H](CN(C)Cc2ccncc2)Oc2c(NS(=O)(=O)c3ccccc3)cccc2C1=O,-17% (inactive)
13,O=C(CSc1n[nH]c(-c2ccco2)n1)Nc1ccc(F)cc1,7.45% (inactive)
14,O=C(CSc1n[nH]c(-c2ccncc2)n1)Nc1ccc(F)cc1,0.02% (inactive)
15,COc1ccc(NC(=O)CSc2n[nH]c(-c3ccco3)n2)cc1,-5.29% (inactive)
16,Cc1ccccc1NC(=O)CSc1n[nH]c(-c2ccccn2)n1,-5.83% (inactive)
17,COc1ccc(NC(=O)CSc2ccccn2)cc1,4.92% (inactive)
18,O=C(CSc1n[nH]c(-c2ccncc2)n1)Nc1ccc(Cl)cc1,-0.89% (inactive)
19,O=C(CSc1n[nH]c(-c2cccnc2)n1)Nc1ccc(Cl)cc1,2.6% (inactive)
20,Cc1ccc(C)c(NC(=O)CSc2n[nH]c(-c3ccncc3)n2)c1,-3.36% (inactive)

row,SMILES,inhibition
1,C[C@@H](NC(=O)Cn1cnc2c(NCc3ccccc3)ncnc21)c1cccc2ccccc12,-9.17% (inactive)
2,CCN(CC(=O)Nc1ccccc1C(F)(F)F)C(=O)CCS(=O)(=O)c1ccc(Cl)cc1,-2.32% (inactive)
3,CC(C)CN(C(=O)CN(C)CC(=O)Nc1ccc(Cl)c(C(F)(F)F)c1)c1c(N)n(CC(C)C)c(=O)[nH]c1=O,-3.46% (inactive)
4,CN=C1CC(C)(C)CC(=O)/C1=C(/O)CCCN1C(=O)c2ccccc2C1=O,-2.2% (inactive)
5,CC12CCC(=O)N1C(C(=O)Nc1nc(-c3ccc(F)c(F)c3)cs1)CS2 (stereo not drawn),-0.9% (inactive)
6,Cc1cccc(NC(=S)NC2CC3CCCC(C2)N3CC(C)C)c1 (stereo not drawn),-0.58% (inactive)
7,COc1cccc(CN2CC(C(=O)N(C)Cc3ccnc4ccccc34)CCC2=O)c1 (stereo not drawn),-0.38% (inactive)
8,COc1cc2cc(CN(CCCN3CCOCC3)C(=O)Nc3ccccc3F)c(=O)[nH]c2cc1OC,-7.1% (inactive)
9,CCCCNC(=O)Cc1coc2ccc3ccccc3c12,-8.22% (inactive)
10,CCC(C)[C@H](NS(=O)(=O)c1ccc(C)cc1)C(=O)N1CCC(C(=O)N[C@H](C(=O)O)c2ccccc2)CC1 (stereo partly drawn),-3.12% (inactive)
11,COc1ccc2[nH]c3c(c2c1)CCN1C(=O)C(CC(=O)NCCCn2ccnc2)C[C@H](C(=O)N2CCOCC2)[C@@]31C (stereo partly drawn),-0.65% (inactive)
12,COc1ccc(S(=O)(=O)N2CN3CCN(C3)C2)cc1OC,-1.61% (inactive)
13,CC(=O)Nc1cccc(OCC(=O)NCCC2=CCCCC2)c1,5.18% (inactive)
14,Cc1ccc(NC(=O)CSc2n[nH]c(-c3ccncc3)n2)cc1,-14.5% (inactive)
15,Cc1ccc(NC(=O)CSc2n[nH]c(-c3ccco3)n2)cc1,-7.19% (inactive)
16,CCC(C)(C)C1CCc2[nH]nc(C(=O)NCCCNC(=O)OC(C)(C)C)c2C1 (stereo not drawn),7.94% (inactive)
17,Cc1ccccc1CN1CCN(CC(=O)NCc2ccccc2)CC1,-8.48% (inactive)
18,COc1cc(C2CC(=O)Oc3c(C(CCN4CCN(c5ccccc5)CC4)c4ccc(N(C)C)cc4)c(OC)cc(OC)c32)cc(OC)c1OC (stereo not drawn),18% (inactive)
19,COc1cc(C2CC(=O)Oc3c(C(CCN4CCOCC4)c4ccc(N(C)C)cc4)c(OC)cc(OC)c32)cc(OC)c1OC (stereo not drawn),19.5% (inactive)
20,COc1ccc(C2CC(=O)Oc3c(C(CCN4CCOCC4)c4cc(OC)c(OC)c(OC)c4)c(OC)cc(OC)c32)cc1 (stereo not drawn),-11.8% (inactive)

row,SMILES,inhibition
1,COc1ccc(C2CC(=O)Oc3c(C(CCN4CCN(c5ccccc5)CC4)c4ccc(N(C)C)cc4)c(OC)cc(OC)c32)cc1 (stereo not drawn),16.5% (inactive)
2,COc1ccc(C(CCN2CCCC(C)C2)c2c(OC)cc(OC)c3c2OC(=O)CC3c2cc(OC)c(OC)c(OC)c2)cc1 (stereo not drawn),-7.41% (inactive)
3,COc1cc(C(CCN2CCOCC2)c2c(OC)cc(OC)c3c2OC(=O)CC3c2ccc(N(C)C)cc2)cc(OC)c1OC (stereo not drawn),13.9% (inactive)
4,Cc1ccc(S(=O)(=O)NC(C)C(=O)Nc2ccc(C(N)=O)cc2)cc1 (stereo not drawn),7.11% (inactive)
5,CN1C(=O)/C(=C\c2ccncc2)SC1=Nc1ccccc1,2.83% (inactive)
6,CC(CCc1ccccc1)NC(=O)c1ccco1 (stereo not drawn),18.9% (inactive)
7,COc1ccc(N=c2oc3c(OC)cccc3cc2C(=O)NCc2ccco2)c(OC)c1,10.4% (inactive)
8,CCOc1ccccc1N(C(=O)c1snc(C(N)=O)c1N)C(C(=O)NCc1ccccc1)c1ccc(O)cc1 (stereo not drawn),11.4% (inactive)
9,CCOc1cc(/C=N/NC(=O)c2cccc([N+](=O)[O-])c2)ccc1OS(=O)(=O)c1ccccc1,-5.88% (inactive)
10,OCCC1CN(C2CSCCSC2)CCN1Cc1ccccc1 (stereo not drawn),-6.56% (inactive)
11,CN1CCN(c2ccc(CNS(=O)(=O)c3ccc(F)cc3Cl)cc2)CC1,-10.3% (inactive)
12,Cc1nc(SCC(=O)NCc2ccccc2)c2c(=O)n(C)c(=O)n(C)c2n1,-13.1% (inactive)
13,Cc1ncc(CO)c(/C=N/NC(=O)c2ccc(O)cc2)c1O,15.5% (inactive)
14,O=C(N/N=C/c1ccccn1)c1cccc(S(=O)(=O)N2CCCC2)c1,-3% (inactive)
15,Cc1ncc(CO)c(/C=N/NC(=O)c2ccccc2Br)c1O,18.5% (inactive)
16,Cc1ncc(CO)c(/C=N/NC(=O)c2ccoc2C)c1O,7.34% (inactive)
17,COc1ccccc1NS(=O)(=O)c1cccc(C(=O)N/N=C/c2c(CO)cnc(C)c2O)c1,17.7% (inactive)
18,COc1ccc(C(=O)N/N=C/c2c(CO)cnc(C)c2O)cc1,21.8% (inactive)

# Source: PubChem BioAssay AID504329 (Southern Research Specialized Biocontainment Screening …, 2011)
